Source: PubChem BioAssay AID1117319 (Southern Research Institute, 2015)
“And” between values parts separate entries of the source, which are not always exact repeats. Identical values can stand only once. The campaign covered roughly 260,000 compounds. About 1,500 (0.58%) were called active. Inconclusive results (about 5%) are left out. Only a sample is shown. Results with a measured potency or affinity are listed apart. A number with no mark means an inactive call.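 How the source made its calls: active means inhibition above a set limit at one or more doses, reproduced on every date tested; inconclusive means results disagree between test dates, or hit never tested in dose response; inactive means the rest.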

These molecules were tested against Virion infectivity factor (Human immunodeficiency virus type 1 group M subtype B (isolate BH10)) + Virion infectivity factor (Human immunodeficiency virus type 1 group M subtype B (isolate BRU/LAI)) + Virion infectivity factor (Human immunodeficiency virus type 1 group M subtype B (isolate PCV12)) + Virion infectivity factor (Human immunodeficiency virus type 1 group M subtype B (isolate HXB2)) + DNA dC->dU-editing enzyme APOBEC-3G (Homo sapiens) (UniProt P69720+P69721+P69722+P69723+Q9HC16) (assay: HIV-1 Vif–A3G interaction blockers – biochemical, TR-FRET, GST-Vif 1-94, biotin-A3G peptide, dose response retest, primary screen (AID 1117319;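 further: Vif residues 1-94 fused to GST binding biotinylated APOBEC3G peptide 110-148; 0% = full assay without inhibitor and 100% = GST in place of GST-Vif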)). Settings: TR-FRET GST-Vif / biotin-A3G peptide binding; stronger effect = higher value.

SMILES | inhibition
Cc1nc(C)n(CC(O)COc2ccc(C(=O)c3ccccc3)cc2)n1 (configuration not stated) | 11.5%
CCCc1cc(=O)oc2c(CN3CCCC3)c(O)ccc12 | -2.7%
Cc1cc2oc(=O)cc(CN3CCCCC3)c2cc1O | -5.08%
CCc1cc(=O)oc2cc(C)c(CN3CCCC(C)C3)c(O)c12 (configuration not stated) | 11.2% and 11.8%
CCCc1cc(=O)oc2c(CN3CCCC3)c(O)c(Cl)cc12 | 8.61%
Fc1ccc2nc(Nc3ccccc3)sc2c1 | -8.41%
CCCCNC(=O)CN1CCN(Cc2ccc3cc(OC)ccc3c2)CC1 | -10.8%
CCN1CCc2c(sc3c2c(NCc2ccco2)nc2nnnn23)C1 | 11.3%
CSc1nc(NCc2ccco2)c2c3c(sc2n1)CN(C)CC3 | 21.2%
Cc1ccc(OCC(=O)N/N=C2/SCC(=O)N2Cc2ccco2)cc1 | 11.4%
Cc1ccc(-c2nnc(SCC(=O)NNC(=O)COc3cccc(C)c3)n2C)cc1 | -3.33%
COCCn1c(C)cc(C(=O)CSc2nc3ccccc3c(=O)[nH]2)c1C | 25.5%
C=CCn1c(C)cc(C(=O)CSc2nc3ccccc3c(=O)[nH]2)c1C | 11.7%
COc1ccccc1C1CCN(Cc2ccc(Cl)c(Cl)c2)CC1 | -7.3%
CC(C)(C)C(=O)Cn1c[n+](N)cn1 | 2.71%
Cc1c(Br)c(=O)oc2c(Br)c(O)ccc12 | -6.73%
Cc1c(Br)c(=O)oc2c(C)c(O)ccc12 | -26.6%
Cc1cc(SCC(=O)N/N=C/c2ccc(O)c(O)c2)c(C)cc1Br | 7.89%
Cc1cc(SCC(=O)N/N=C/c2ccc(O)cc2O)c(C)cc1Br | 31.7%
COc1ccc(CN2C(=O)c3cccnc3C2=O)cc1S(=O)(=O)N1CCCCC1C (configuration not stated) | 1.43%
CCOC(=O)C1=C(C)C(c2ccccc2OC)NC(=O)N1 (configuration not stated) | 25.5%
N#CCc1ccc(Oc2ncccn2)cc1 | 2.04%
O=C(c1ccccc1)c1ccc(Oc2ncccn2)cc1 | -0.66%
O=C(COC(=O)c1ccccc1Nc1ccc(SC(F)F)cc1)NC1CC1 | -3.33%
CCCCOc1ccc(C(=O)NCC(=O)OCCCOC(=O)CNC(=O)c2ccc(OCCCC)cc2)cc1 | -9.89%

SMILES | inhibition
CCCCCOc1ccc(C(=O)NCC(=O)NCC(=O)OCC)cc1 | 21.7%
COc1ccccc1N1CCN(C(=O)c2cc3n(n2)C(C(F)(F)F)CC(c2ccco2)N3)CC1 (configuration not stated) | 3.76%
NC(=O)c1cc2n(n1)C(C(F)(F)F)CC(c1ccco1)N2 (configuration not stated) | 28%
NC(=O)C1CCN(C(=O)c2cc3n(n2)C(C(F)(F)F)CC(c2ccco2)N3)CC1 (configuration not stated) | 21.3%
O=C(O)c1cc2n(n1)C(C(F)(F)F)CC(c1ccco1)N2 (configuration not stated) | 23.7%
O=C(c1cc(-n2cnnc2)ccc1Cl)N1CCN(c2nc(-c3ccccc3)cs2)CC1 | -0.17%
O=C(NC12CC3CC(CC(C3)C1)C2)N(Cc1ccccc1)Cc1ccncc1 | -2.12%
Cc1cc(C)n2nc(SCCCC(=O)c3ccccc3)nc2n1 | -0.54%
COc1ccccc1NC(=S)NNC(=O)c1cc(C)n(C)n1 | 5.87%
COc1ccc2[nH]c(C)c(CCNC(=S)Nc3ccccc3C)c2c1 | -0.27%
O=c1oc2cc(O)ccc2c2ccccc12 | -45.8%
O=c1oc2ccccc2c2oc3cc(O)c(O)cc3c12 | 24.2%
O=c1oc2cc(O)c(Cl)cc2c2ccccc12 | -238%
O=c1oc2cc(O)ccc2c2oc3cc(O)ccc3c12 | 21.4%
COc1cccc(NC(=O)CN(C)C(=O)c2cc(-c3cccc(Br)c3)nc3ccccc23)c1 | 4.76%
CCOC(=O)c1nc(NCc2cccc(OC)c2)c2ccccc2n1 | -2.69%
O=C(COC(=O)c1cc(=O)[nH]c2ccccc12)NC1CCCC1 | 8.34%
CCOC(=O)c1cnc2c(C(=O)OCC)cnn2c1N | 4.51%
CCOC(=O)c1cnc2c(C#N)cnn2c1N | -5.32%
CCSc1nc(-c2ccccc2)c(-c2ccccc2)n1CC(O)CO (configuration not stated) | -5.14%
Cc1ccc[n+](-c2[nH]c(=O)sc2/C=N/N=C(\[O-])CCn2c3ccccc3c3ccccc32)c1 | -0.87%
CCc1ccc[n+](-c2[nH]c(=O)sc2/C=N/NC([S-])=Nc2ccccc2)c1 | 30%
O=C(Nc1ccc(F)cc1Cl)c1ccc2c(=O)n3c(nc2c1)CCC3 | 2.76%
O=C(CSc1ccc2c(c1)OCCO2)N1CCN(c2ccccc2O)CC1 | 14.3%
Nc1cc(Cl)ccc1Oc1ccc(Cl)cc1 | 14.4%

SMILES | inhibition
Nc1cc(Cl)ccc1Oc1ccccc1 | -0.78%
CC(=O)Nc1ccc(S(=O)(=O)NCCC(=O)N2CCC(Cc3ccccc3)CC2)cc1 | -8.11%
CCC(=O)N(CCC1(C(C)C)CCOC(C)(C)C1)Cc1ccco1 (configuration not stated) | 1.68%
O=C(CC1C(=O)NCCN1Cc1ccccc1)NCCN1CCCCC1=O (configuration not stated) | 4.62%
CC(C)(C)CN1CCNC(=O)C1CC(=O)NCCN1CCCc2ccccc21 (configuration not stated) | 20.1%
Cc1ccccc1NC(=O)c1cnn(-c2ccccc2)c1C | -7.17%
NC(=S)NCc1cccnc1 | -0.39%
CCn1cc(S(=O)(=O)CC(=O)NC2CCCCC2)c2ccccc21 | -2.6%
CCOC(=O)N1CCN(S(=O)(=O)c2ccc(C)c(C(=O)NC3CCCCC3)c2)CC1 | 5.81%
CCNc1ccccc(-c2ccc3ccccc3n2)c1=O | 14.5%
c1ccc2nc(-c3ccc4c(c3)OCO4)ccc2c1 | 5.74%
COc1ccc(NC(=O)c2cc(S(=O)(=O)N3CCCCC3)ccc2N2CCCCC2)cn1 | 5.2% and 0.78%
O=C(N/N=C/C=C/c1ccccc1)c1ccncc1 | -6.12%
O=C(C=Cc1ccco1)c1ccco1 | 3.42%
Cn1c(=O)c2c(ncn2CC(=O)N/N=C/C=C/c2ccccc2)n(C)c1=O | 7.57%
O=C(c1ccco1)N(c1ccccn1)c1ccccn1 | 3.18%
O=C(/C=C/c1ccco1)Nc1ccccn1 | 1.75%
Cn1c(=O)c2c(ncn2CC(=O)N/N=C/C=C/c2ccccc2[N+](=O)[O-])n(C)c1=O | 10.3%
O=C(/C=C/c1ccco1)Nc1cccnc1 | 1%
COc1ccccc1/C=C/C=N/NC(=O)c1ccncc1 | -1.29%
OC(CNCCNc1ncccc1C(F)(F)F)Cn1ccc2ccccc21 (configuration not stated) | 4.3%
O=C(CNS(=O)(=O)c1ccc(Br)cc1)N1CCN(c2ccc(F)cc2)CC1 | -8.26%
O=C(O)CNC(=O)CCn1nnc2ccccc2c1=O | -2.36%
CCOc1cccc2sc(NC(=O)c3ccc(Br)s3)nc12 | -37.3%
Cc1ccc(NC(=O)CCC(=O)N/N=C/c2cccs2)cc1C | -6.77%

SMILES | inhibition
Cc1cc(C)n2c(SCCC(C)C)nnc2n1 | 10.9%
CCOC(=O)Oc1ccc2c(=O)c(Oc3cccc(C)c3)coc2c1 | 0.27%
CC(=O)N1CCSc2ccc(S(=O)(=O)NCCc3ccc(C)cc3)cc21 | 2.49%
Cc1ccc(SCc2c(C(=O)N/N=C/c3ccc(C)o3)nnn2-c2nonc2N)cc1 | -4.93%
N#Cc1ccc(OCc2cccc(S(=O)(=O)N3CCOCC3)c2)cc1 | 0.78%
c1ccc(-c2nnc(-c3ccco3)o2)cc1 | -6.32%
CC(/C=C/c1ccco1)=N\NC(=O)c1cccc(Cl)c1 | -1.59%
CC(/C=C/c1ccco1)=N/NC(=O)c1ccc(C)nc1 | 1.76%
CC(/C=N/NC(=O)c1cccnc1)=C\c1ccco1 | 28.6%
O=C(N/N=C/C=C/c1ccccc1)c1cccnc1 | -6.59%
CCc1c(C#N)c(SCCC(=O)Nc2cccc(OC)c2)nc2c1C(=O)CC(C)(C)C2 | -3.29%
CC(C)(Cc1ccccc1)NC(=O)C(=O)c1cn(CC(=O)N2CCOCC2)c2ccccc12 | 6.86%
O=C(/C=C/c1ccccc1F)c1cccc([N+](=O)[O-])c1 | -5.2%
O=C(CN(C(=O)CNS(=O)(=O)c1ccc(F)cc1)c1ccc(F)cc1)NCc1ccco1 | -4.81%
Cc1ccc(/C=N/N2CCN(Cc3ccccc3)CC2)cc1 | -2.27%
CC(=O)Nc1ccc(NC(=O)CSc2nnc(CNc3ccc(F)cc3)n2CC2CCCO2)cc1 (configuration not stated) | -7.5%
Cc1ccc(NCc2nnc(SCC(=O)Nc3ncc(C)s3)n2CC2CCCO2)c(C)c1 (configuration not stated) | -1.98%
COC(=O)Cn1ncc2c3ccccc3n(C)c2c1=O | 4.81%
CC(=O)N(c1ccc2oc(=O)sc2c1)S(=O)(=O)c1ccccc1 | 7.75% and 2.73%
COc1ccc(OC)c(S(=O)(=O)N(C(C)=O)c2ccc3oc(=O)sc3c2)c1 | 13.9%
CCC(C)NC(=O)C1CCC(CNS(=O)(=O)c2ccc3c(c2)CC(C)N3C(C)=O)CC1 (configuration not stated) | 4.98%
CCCOC(=O)c1c(NC(=O)CCC(=O)O)sc2c1CCCCC2 | 8.05%
